The record followed here is ChEMBL document CHEMBL3988442, “University of Dundee, Small-Polar-MMV Screening Library” (2021).

What all share (design): scale not given: direction of the effect not stated beside the values
The target in assay [1] is Protein translocase subunit SecA (Escherichia coli (strain K12)) (UniProt P10408). Description: Assay to Identify E. coli SecA ATPase Inhibitors. The class given is functional. The conditions noted are these: 30 µM.
Assay [2] addresses T1, Ubiquitin-activating enzyme e1, putative (Leishmania donovani (strain BPK282A1)) (UniProt E9BSI1).
T1 sequence (whole entry): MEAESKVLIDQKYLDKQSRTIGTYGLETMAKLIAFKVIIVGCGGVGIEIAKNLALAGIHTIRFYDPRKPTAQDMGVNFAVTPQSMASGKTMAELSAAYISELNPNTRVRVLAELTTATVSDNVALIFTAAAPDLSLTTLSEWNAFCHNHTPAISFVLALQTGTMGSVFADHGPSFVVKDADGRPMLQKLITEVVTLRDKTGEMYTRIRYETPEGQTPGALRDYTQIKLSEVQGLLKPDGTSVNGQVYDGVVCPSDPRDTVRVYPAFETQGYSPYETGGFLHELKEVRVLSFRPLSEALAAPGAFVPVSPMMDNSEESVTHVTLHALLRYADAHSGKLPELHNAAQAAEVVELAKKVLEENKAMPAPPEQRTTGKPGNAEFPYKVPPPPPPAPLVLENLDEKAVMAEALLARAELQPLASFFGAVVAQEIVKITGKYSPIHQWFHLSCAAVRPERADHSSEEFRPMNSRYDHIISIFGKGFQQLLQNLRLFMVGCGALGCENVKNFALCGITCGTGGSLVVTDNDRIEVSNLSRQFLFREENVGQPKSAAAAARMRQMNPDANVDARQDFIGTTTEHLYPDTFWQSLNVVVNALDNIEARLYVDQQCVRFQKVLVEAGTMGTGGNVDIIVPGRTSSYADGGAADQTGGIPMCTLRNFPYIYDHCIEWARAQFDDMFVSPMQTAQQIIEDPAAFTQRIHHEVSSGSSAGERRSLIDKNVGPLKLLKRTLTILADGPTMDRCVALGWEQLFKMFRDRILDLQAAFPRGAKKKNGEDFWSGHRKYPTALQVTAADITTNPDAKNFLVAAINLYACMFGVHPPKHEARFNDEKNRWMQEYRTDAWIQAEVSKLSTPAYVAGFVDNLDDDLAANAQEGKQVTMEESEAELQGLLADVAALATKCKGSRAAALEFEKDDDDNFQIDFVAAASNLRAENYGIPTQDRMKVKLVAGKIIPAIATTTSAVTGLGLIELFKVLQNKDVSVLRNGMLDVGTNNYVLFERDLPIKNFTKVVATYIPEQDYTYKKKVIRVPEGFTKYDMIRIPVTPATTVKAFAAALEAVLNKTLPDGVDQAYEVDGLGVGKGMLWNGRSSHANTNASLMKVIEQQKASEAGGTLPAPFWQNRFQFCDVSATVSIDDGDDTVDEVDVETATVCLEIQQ
Description: Leishmania donovani Ubiquitin Activating Enzyme (LdE1). Particulars: 30 µM. The assay is classed as functional.

For assay [3], the target named is AMP-activated protein kinase, AMPK (Homo sapiens) (UniProt P54646+O43741+P54619+Q9UGJ0+Q9Y478+Q13131+Q9UGI9). Briefly: AMP-dependent Kinase enzyme assay. An in vitro enzyme assay that detects ADP turnover that is directly proportional to AMPK activity. This uses naive AMPK that is activated during the assay with MK-8722. The class given is functional. The conditions noted are these: 30 µM.

The target in assay [4] is Sialic acid-binding Ig-like lectin 9 (Homo sapiens) (UniProt Q9Y336). Description: Hs-Siglec9 ALPHAscreen SOP 20170721. Particulars: 10 µM.
Chain of Sialic acid-binding Ig-like lectin 9 (Homo sapiens) (Q9Y336 whole entry): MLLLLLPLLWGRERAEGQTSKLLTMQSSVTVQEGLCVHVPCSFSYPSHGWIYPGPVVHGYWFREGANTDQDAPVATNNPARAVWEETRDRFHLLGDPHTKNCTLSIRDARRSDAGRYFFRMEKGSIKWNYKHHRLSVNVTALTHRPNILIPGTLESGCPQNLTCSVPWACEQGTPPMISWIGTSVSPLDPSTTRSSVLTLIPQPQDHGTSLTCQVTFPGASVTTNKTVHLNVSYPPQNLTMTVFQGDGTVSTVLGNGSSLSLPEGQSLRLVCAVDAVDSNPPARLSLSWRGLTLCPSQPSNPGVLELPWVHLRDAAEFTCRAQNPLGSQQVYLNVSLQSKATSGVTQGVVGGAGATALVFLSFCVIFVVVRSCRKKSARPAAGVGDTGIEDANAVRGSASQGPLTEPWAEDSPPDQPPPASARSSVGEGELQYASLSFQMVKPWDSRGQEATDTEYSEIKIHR
Assay [5] concerns Trypanosoma cruzi. Description: Trypanosoma cruzi phosphomannomutase and mannose-1-phosphate guanylyltransferase assay. The assay is classed as functional. The conditions noted are these: 10 µM.
Assay [6] concerns the target T2, Arginase-2, mitochondrial (Homo sapiens) (UniProt P78540).
T2 sequence (whole entry): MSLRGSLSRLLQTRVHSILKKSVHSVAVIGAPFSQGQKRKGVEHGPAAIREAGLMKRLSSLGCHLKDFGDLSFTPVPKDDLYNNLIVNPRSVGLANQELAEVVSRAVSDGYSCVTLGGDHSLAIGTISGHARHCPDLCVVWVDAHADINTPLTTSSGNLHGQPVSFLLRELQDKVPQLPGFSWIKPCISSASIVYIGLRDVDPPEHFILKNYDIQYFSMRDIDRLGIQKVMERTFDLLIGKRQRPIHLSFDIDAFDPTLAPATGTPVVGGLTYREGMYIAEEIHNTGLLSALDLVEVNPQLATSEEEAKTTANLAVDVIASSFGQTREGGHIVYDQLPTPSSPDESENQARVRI
Briefly: in vitro enzyme assay to detect the production of urea directly proportional to the activity of Arginase II. Also: in the data most compounds retested in dose-response had high values. The assay is classed as functional. Particulars: 33.3 µM.

The target of assay [7] is T3, Proteasome subunit beta (Trypanosoma cruzi) (UniProt O96673).
T3 sequence (whole entry): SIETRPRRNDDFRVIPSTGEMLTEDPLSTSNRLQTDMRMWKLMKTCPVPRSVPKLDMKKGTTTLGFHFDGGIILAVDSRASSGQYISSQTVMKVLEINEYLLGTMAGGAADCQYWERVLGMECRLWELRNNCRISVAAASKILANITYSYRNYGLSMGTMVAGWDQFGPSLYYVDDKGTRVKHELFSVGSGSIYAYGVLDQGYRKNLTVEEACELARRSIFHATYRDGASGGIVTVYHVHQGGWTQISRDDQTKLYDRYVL
Briefly: Trypanosoma cruzi proteasome chymotrypsin-like activity (TcProtChymo) assay. Also: in the data most compounds retested in dose-response had high values. The class given is functional. The conditions noted are these: 9.37 µM.

Assay [8] is filed under the species Homo sapiens. Description: To identify inhibition of the IFN signalling (Jak-Stat) pathway via expression of an eGFP reporter gene under the control of an IFN-stimulated response element (ISRE) containing MxA promoter. The class given is functional. Particulars: 30 µM.
Assay [9] has as its target T4, Tyrosyl-tRNA synthetase, putative (Trypanosoma cruzi (strain CL Brener)) (UniProt Q4DSP6).
T4 sequence (whole entry): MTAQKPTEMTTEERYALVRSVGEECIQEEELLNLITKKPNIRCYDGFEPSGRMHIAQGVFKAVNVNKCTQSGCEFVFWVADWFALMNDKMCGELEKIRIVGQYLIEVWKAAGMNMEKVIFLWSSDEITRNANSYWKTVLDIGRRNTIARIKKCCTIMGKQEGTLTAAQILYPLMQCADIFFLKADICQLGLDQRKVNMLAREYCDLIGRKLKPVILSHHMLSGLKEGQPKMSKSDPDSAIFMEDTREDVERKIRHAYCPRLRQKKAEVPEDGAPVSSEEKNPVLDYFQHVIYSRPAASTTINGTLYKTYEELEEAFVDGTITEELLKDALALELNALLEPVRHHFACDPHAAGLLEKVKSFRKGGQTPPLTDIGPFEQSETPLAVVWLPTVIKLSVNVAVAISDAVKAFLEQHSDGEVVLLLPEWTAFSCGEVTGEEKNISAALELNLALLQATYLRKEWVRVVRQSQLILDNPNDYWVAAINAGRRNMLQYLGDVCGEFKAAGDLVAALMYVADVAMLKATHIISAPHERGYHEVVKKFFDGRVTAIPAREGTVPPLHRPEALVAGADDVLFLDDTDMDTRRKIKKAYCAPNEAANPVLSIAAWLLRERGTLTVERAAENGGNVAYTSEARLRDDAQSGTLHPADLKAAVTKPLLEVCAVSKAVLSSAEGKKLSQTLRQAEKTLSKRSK
Briefly: Trypanosoma cruzi tyrosyl tRNA synthetase (TcYRS) _High Tyrosine SOP. Also: in the data most compounds retested in dose-response had high values. The class given is functional. Particulars: 30 µM.

In assay [10] the target is T4, Tyrosyl-tRNA synthetase, putative (Trypanosoma cruzi (strain CL Brener)). Description: Trypanosoma cruzi tyrosyl tRNA synthetase (TcYRS) SOP. The assay is classed as functional. Particulars: 30 µM.
In assay [11] the target is Chromo domain-containing protein 1 (Saccharomyces cerevisiae (strain ATCC 204508 / S288c) (Baker's yeast)) (UniProt P32657). Briefly: ScCHD-1 Enzyme Inhibition Assay. Also: in the data most compounds retested in dose-response had high values. The class given is functional. The conditions noted are these: 30 µM.
Chain of Chromo domain-containing protein 1 (Saccharomyces cerevisiae (strain ATCC 204508 / S288c) (Baker's yeast)) (P32657 whole entry, the tested form may be a part): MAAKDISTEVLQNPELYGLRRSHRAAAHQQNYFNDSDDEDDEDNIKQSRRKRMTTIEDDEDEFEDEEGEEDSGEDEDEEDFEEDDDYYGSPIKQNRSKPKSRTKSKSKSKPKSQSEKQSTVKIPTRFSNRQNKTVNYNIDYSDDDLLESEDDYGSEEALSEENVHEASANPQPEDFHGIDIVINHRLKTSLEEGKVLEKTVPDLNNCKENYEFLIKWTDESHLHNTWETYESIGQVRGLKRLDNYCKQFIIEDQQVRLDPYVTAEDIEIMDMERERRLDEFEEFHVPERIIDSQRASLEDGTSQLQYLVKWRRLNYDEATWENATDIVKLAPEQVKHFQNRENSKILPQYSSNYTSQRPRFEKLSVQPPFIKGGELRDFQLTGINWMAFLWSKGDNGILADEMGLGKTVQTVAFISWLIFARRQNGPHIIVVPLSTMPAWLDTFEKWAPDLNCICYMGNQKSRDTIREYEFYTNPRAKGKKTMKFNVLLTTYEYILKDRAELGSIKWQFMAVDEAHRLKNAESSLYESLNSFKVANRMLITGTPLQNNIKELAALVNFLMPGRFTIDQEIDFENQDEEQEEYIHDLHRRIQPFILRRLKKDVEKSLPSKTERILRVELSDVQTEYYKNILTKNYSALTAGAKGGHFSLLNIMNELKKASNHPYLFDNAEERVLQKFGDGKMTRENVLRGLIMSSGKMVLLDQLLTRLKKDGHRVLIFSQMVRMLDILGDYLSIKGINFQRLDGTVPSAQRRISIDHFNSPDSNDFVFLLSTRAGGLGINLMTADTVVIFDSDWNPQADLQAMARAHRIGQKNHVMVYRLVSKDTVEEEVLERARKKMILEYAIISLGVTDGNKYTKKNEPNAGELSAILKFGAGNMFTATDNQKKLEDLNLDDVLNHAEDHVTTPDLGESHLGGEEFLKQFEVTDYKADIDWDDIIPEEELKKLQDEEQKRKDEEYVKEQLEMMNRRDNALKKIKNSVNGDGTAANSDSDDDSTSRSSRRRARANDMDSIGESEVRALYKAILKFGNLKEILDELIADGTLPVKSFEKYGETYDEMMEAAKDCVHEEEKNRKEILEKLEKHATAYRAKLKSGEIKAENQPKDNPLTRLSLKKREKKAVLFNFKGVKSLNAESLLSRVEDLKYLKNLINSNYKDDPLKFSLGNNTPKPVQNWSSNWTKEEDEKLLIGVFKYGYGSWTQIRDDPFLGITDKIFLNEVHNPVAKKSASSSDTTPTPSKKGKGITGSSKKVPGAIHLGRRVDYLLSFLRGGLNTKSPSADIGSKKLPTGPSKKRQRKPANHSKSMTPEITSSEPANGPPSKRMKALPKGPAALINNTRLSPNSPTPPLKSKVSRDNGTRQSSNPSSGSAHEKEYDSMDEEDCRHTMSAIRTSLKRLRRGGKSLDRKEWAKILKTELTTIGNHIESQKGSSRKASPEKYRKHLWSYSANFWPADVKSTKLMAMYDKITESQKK

For some of these results: Measured potencies and affinities stand elsewhere.

Chain of Protein translocase subunit SecA (Escherichia coli (strain K12)) (P10408 whole entry): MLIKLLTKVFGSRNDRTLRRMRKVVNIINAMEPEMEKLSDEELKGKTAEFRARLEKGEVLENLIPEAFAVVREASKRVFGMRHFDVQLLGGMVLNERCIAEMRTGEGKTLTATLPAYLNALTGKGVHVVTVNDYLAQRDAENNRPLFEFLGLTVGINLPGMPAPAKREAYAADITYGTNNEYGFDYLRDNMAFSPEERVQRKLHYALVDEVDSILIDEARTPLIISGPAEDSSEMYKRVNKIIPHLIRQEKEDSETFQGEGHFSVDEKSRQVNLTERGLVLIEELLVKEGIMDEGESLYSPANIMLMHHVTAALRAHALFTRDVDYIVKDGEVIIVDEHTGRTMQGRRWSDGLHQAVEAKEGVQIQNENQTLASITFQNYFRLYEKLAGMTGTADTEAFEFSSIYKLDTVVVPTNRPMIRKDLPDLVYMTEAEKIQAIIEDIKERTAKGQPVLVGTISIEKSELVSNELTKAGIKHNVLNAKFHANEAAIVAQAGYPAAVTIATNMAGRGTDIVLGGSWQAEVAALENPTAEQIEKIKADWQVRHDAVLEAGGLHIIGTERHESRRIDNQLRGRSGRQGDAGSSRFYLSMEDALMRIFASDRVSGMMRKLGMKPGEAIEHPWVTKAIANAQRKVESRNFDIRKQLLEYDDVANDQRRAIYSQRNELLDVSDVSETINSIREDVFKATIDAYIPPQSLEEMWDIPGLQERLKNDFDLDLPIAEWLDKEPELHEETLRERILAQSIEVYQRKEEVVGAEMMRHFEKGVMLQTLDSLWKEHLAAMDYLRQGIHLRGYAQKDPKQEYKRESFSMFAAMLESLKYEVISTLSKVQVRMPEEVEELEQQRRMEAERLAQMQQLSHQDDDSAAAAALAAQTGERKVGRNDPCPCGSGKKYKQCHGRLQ

On to `CCc1nc(C2CCCN(C(=O)c3cccc4cn[nH]c34)C2)no1` (stereo not drawn), for which the Percent Effect in [1] was -7.64%; in [2], 5.41%; in assay [3], 1.19%; in assay [4], 7.35%; in assay [5], -6.41%; in assay [6] it was -2.77%. The Percent Effect in assay [7] is 6.64%; in assay [8] it was 19.4%; in [9], 2.97%; in [10], 1.22%; in [11] it was 3.58%.
Regarding `O=C(NCc1ccccc1CN1CCC(O)CC1)Nc1ccncc1`, the Percent Effect was 5.78% in [1]; 10.8% in assay [2]; -5.37% in [3]; 6.21% in assay [4]; -5.21% in assay [5]; 0% in assay [6]. For the same compound, the Percent Effect was 16.2% in assay [7]; 28% in assay [8]; 6.88% in assay [9]; 14.6% in assay [10]; -3.29% in [11].
As for `O=C(NCC1CCOCC1)[C@H]1C[C@@H]2CCN(Cc3ccncc3)C[C@@H]2O1`, the Percent Effect in assay [1] was -1.48%; in assay [2] it was -2.67%; in [3], -3.45%; in [4] it was 1.78%; in [5], 3.28%; in assay [6], -1.25%. Moreover, the Percent Effect in assay [7] is 14%; in [8], -16.5%; in assay [9], 1.04%; in assay [10], 7.5%; in assay [11], -5.98%.
Consider `Cc1nc(C)n(CC2CN(c3ncnc4[nH]ccc34)CCO2)n1` (stereo not drawn), for which the Percent Effect in assay [1] was -2.48%; in [2] it was 11.4%; in [3], 24%; in assay [4] it was -0.101%; in assay [5], -3.38%; in assay [6], -2.37%. Besides, the Percent Effect in assay [7] is 6%; in assay [8] it was 28.6%; in [9], 2.08%; in assay [10], 12.7%; in assay [11], -20.9%.
As to `CC(=O)N(Cc1ncc(C)o1)C1CCN(Cc2noc(C)n2)C1` (stereo not drawn), the Percent Effect in assay [1] is -3.16%; in assay [2], 26%; in [3], -5.5%; in assay [4] it was -2.16%; in assay [5], 6.76%; in assay [6] it was -3.16%. Besides, the Percent Effect in [7] was found to be 11.9%; in assay [8], 1.88%; in [9], 8.57%; in assay [10] it was 30.6%; in assay [11], 2.25%.
With `COCC(=O)NCc1cc(=O)n2c(n1)CN(Cc1ccsc1)CCC2`, the Percent Effect is -5.93% in [1]; 8.11% in [2]; 3.64% in [3]; -0.625% in assay [4]; -2.83% in [5]; 6.05% in [6]. Moreover, the Percent Effect was 17.9% in [7]; -15.7% in [8]; 2.16% in assay [9]; 5.13% in assay [10]; 2.68% in [11].
`CCOC(=O)c1sc2ccsc2c1CN`: the Percent Effect in [1] was -2.04%; in assay [2], -5.41%; in [3], -6.96%; in assay [4], -0.173%; in assay [5], -5.29%; in assay [6], 3.88%. For the same compound, the Percent Effect in [7] was -7.36%; in assay [8], 20.9%; in assay [9], 0%; in [10] it was -1.22%; in assay [11], 5.83%.
On to `Cc1ccsc1CN(CCN(C)C)Cc1ccccn1`, for which the Percent Effect in assay [1] is -5.5%; in assay [2], 4.17%; in assay [3], -16.2%; in assay [4], 21.2%; in [5] it was 5.15%; in assay [6] it was 18.5%. Besides, the Percent Effect was 11.1% in assay [7]; -4.45% in assay [8]; 7.37% in [9]; 15.4% in [10]; -9.23% in assay [11].
